Source: publication PMC7862700, “An all-to-all approach to the identification of sequence-specific readers for epigenetic DNA modifications on cytosine”

Columns and labels:
Assay in all cases: DAPPL (digital affinity profiling via proximity ligation, sequencing); 10 mM Tris-HCl pH 7.5, 50 mM NaCl, 1 mM DTT, 4% glycerol, room temperature, 30 min; GST-TFs on glutathione beads, 16-mer random dsDNA library, 0.1% formaldehyde crosslink after washing; high values mean tight binding
FLI1 = target: T1, FLI1 (Homo sapiens, UniProt Q01543 1-452); settings: protein: recombinant; tags: N-terminal GST; dsDNA, one strand shown
T1 sequence: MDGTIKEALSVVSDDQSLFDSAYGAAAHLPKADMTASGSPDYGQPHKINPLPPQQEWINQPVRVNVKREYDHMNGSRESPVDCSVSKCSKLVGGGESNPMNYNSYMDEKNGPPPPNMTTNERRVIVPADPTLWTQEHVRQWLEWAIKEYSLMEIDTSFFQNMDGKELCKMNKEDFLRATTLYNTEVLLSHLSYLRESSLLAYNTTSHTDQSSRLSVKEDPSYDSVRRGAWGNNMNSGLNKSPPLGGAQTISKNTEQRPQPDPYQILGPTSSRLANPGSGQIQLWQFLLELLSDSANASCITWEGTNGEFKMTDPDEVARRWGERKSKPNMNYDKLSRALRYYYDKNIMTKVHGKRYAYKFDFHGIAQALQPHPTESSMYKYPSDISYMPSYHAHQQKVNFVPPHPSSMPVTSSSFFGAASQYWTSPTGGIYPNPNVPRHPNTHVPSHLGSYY
Outline: (§1)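 A tag-only sample was pooled with DNA-barcoded human transcription factors that had been expressed in yeast as GST fusions and captured on glutathione beads. The pools were incubated for 30 min at room temperature with 200 nmole of a random double-stranded 16-mer DNA library in Tris/NaCl/DTT/glycerol buffer, then washed, crosslinked with 0.1% formaldehyde, proximity-ligated (BsaI/T4 ligase, 1 h, 37 °C), PCR-amplified and sequenced on an Illumina NextSeq500. Binding signal is each hexamer's read frequency for a factor divided by its frequency for the tag-only sample.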

GABPA = target: T2, GABPA (Homo sapiens, UniProt Q06546 1-454); settings: protein: recombinant; tags: N-terminal GST; dsDNA, one strand shown
T2 sequence: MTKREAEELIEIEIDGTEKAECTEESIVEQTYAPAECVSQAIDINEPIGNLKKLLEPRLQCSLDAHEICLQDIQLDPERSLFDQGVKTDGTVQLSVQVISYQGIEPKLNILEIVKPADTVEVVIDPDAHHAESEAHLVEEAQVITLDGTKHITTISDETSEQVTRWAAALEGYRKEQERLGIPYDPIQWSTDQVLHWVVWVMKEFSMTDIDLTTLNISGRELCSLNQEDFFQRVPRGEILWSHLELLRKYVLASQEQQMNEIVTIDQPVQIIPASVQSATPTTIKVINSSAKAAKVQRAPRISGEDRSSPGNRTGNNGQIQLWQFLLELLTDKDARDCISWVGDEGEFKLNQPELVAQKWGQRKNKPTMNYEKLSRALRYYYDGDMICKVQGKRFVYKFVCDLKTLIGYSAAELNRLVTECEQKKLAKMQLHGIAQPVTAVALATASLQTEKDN
Outline: as §1

ERG = target: T3, ERG (Homo sapiens, UniProt P11308 1-479); settings: protein: recombinant; tags: N-terminal GST; dsDNA, one strand shown
T3 sequence: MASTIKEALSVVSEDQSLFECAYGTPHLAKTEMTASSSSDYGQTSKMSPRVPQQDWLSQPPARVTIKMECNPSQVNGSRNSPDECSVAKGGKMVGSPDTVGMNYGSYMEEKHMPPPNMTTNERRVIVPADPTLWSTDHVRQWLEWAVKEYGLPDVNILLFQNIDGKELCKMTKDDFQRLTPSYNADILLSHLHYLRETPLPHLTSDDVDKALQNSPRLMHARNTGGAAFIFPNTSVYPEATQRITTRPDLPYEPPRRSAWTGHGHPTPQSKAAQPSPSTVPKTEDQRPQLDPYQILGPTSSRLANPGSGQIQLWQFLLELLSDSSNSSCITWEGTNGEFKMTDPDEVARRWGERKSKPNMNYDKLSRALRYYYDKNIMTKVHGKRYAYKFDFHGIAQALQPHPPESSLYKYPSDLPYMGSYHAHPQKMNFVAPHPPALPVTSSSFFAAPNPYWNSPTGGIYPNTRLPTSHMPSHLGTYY
Outline: as §1

ELF1 = ELF1 (Homo sapiens, UniProt P32519 1-619); settings: protein: recombinant; tags: N-terminal GST; dsDNA, one strand shown
Sequence of ELF1 (P32519 whole entry): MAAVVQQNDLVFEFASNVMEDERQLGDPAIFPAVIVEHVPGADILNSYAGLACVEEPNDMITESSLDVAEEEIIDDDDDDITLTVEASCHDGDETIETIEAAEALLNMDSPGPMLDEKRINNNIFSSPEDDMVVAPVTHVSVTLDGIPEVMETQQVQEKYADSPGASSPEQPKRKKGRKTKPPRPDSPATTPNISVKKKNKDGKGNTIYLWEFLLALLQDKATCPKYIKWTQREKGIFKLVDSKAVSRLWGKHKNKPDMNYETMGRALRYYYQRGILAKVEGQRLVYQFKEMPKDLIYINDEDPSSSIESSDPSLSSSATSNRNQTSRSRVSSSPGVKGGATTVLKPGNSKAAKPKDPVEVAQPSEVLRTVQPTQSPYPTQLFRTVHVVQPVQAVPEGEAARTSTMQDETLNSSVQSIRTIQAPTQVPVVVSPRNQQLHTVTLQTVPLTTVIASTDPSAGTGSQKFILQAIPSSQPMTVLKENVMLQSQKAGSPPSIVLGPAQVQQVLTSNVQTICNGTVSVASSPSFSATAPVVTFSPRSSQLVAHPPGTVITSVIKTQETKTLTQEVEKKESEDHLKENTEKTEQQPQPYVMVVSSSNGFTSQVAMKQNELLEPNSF
Outline: as §1

EHF = target: T4, EHF (Homo sapiens, UniProt Q9NZC4 1-300); settings: protein: recombinant; tags: N-terminal GST; dsDNA, one strand shown
T4 sequence: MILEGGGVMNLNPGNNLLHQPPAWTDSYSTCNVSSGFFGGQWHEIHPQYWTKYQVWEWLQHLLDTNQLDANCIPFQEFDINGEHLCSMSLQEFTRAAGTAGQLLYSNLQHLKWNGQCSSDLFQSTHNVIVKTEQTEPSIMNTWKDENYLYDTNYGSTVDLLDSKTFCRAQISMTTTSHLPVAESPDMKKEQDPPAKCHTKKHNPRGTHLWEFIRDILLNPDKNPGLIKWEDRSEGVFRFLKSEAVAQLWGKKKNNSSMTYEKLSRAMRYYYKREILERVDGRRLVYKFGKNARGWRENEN
Outline: as §1

SPI1 = SPI1 (Homo sapiens, UniProt P17947 1-270); settings: protein: recombinant; tags: N-terminal GST; dsDNA, one strand shown
Outline: as §1

ELK3 = target: T5, ELK3 (Homo sapiens, UniProt P41970 1-407); settings: protein: recombinant; tags: N-terminal GST; dsDNA, one strand shown
T5 sequence: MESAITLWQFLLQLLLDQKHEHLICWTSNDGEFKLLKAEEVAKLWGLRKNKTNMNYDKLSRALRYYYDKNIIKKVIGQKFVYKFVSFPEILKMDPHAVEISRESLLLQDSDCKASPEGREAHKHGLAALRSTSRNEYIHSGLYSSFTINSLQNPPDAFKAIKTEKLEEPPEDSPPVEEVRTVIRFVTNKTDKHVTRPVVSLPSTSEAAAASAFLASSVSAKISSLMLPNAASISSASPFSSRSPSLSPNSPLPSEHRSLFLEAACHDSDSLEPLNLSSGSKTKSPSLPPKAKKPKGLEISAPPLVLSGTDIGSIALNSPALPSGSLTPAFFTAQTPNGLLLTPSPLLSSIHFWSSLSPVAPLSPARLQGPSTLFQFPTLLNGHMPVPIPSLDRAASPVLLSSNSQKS
Outline: as §1

ETV5 = ETV5 (Homo sapiens, UniProt P41161 1-510); settings: protein: recombinant; tags: N-terminal GST; dsDNA, one strand shown
Sequence of ETV5 (P41161 whole entry): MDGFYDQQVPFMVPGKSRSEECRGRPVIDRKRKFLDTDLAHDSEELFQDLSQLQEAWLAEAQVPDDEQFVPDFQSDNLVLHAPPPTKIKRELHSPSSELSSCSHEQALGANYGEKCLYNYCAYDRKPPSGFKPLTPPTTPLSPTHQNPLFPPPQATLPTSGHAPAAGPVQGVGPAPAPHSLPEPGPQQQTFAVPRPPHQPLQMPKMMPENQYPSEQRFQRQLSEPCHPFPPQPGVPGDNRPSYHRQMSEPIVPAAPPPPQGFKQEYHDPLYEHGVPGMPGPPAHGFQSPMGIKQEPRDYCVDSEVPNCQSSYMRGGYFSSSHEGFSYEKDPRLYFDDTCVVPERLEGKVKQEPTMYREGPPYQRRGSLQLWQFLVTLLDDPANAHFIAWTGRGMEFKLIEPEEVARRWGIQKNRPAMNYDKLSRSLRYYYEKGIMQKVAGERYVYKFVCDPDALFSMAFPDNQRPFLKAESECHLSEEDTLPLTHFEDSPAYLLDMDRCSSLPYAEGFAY
Outline: as §1

HSF1 = HSF1 (Homo sapiens, UniProt Q00613 1-529); settings: protein: recombinant; tags: N-terminal GST; chain copies: 3; dsDNA, one strand shown
Sequence of HSF1 (Q00613 whole entry): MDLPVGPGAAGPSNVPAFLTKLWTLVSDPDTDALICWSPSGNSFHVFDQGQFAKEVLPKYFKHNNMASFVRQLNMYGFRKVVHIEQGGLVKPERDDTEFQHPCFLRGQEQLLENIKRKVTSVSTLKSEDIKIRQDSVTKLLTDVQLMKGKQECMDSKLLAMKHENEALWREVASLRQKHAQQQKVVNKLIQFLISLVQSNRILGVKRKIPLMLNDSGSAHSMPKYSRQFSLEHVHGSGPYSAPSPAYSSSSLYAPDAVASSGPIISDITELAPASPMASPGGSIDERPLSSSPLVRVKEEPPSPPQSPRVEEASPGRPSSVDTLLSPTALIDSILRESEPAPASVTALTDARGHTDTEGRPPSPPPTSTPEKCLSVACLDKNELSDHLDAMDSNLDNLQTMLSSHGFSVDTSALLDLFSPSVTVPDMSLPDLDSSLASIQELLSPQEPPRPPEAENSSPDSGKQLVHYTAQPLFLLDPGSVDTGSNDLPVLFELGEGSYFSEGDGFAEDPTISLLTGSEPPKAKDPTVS
Outline: as §1

SPIC = target: T6, SPIC (Homo sapiens, UniProt Q8N5J4 1-248); settings: protein: recombinant; tags: N-terminal GST; dsDNA, one strand shown
T6 sequence: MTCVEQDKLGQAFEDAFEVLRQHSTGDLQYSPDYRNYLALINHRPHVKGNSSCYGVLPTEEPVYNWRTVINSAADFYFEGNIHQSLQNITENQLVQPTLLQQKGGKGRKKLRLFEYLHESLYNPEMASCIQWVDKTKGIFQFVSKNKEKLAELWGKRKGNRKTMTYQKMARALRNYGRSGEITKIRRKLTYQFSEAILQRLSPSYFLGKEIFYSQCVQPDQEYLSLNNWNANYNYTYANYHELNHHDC
Outline: as §1

ETV2 = target: T7, ETV2 (Homo sapiens, UniProt O00321 1-342); settings: protein: recombinant; tags: N-terminal GST; dsDNA, one strand shown
T7 sequence: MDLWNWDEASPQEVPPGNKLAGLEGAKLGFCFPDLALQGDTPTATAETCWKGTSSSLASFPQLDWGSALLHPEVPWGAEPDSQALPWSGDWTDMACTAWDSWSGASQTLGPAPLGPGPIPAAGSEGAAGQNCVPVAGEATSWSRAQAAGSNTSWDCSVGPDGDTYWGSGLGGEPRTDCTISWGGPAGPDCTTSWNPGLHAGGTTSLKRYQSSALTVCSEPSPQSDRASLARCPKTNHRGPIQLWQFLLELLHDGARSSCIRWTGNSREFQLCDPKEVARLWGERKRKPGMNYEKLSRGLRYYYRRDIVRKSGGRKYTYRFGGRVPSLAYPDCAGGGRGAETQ
Outline: as §1

ELF3 = target: T8, ELF3 (Homo sapiens, UniProt P78545 1-371); settings: protein: recombinant; tags: N-terminal GST; dsDNA, one strand shown
T8 sequence: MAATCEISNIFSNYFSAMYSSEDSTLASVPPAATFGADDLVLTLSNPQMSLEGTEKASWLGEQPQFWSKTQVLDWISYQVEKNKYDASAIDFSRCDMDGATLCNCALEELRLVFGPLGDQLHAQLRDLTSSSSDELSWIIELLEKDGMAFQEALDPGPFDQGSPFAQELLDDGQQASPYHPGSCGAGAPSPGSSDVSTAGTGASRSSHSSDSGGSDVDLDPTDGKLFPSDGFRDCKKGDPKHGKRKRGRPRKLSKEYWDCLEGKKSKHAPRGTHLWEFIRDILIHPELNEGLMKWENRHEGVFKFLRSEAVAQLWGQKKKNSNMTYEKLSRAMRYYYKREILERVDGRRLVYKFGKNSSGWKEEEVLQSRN
Outline: as §1

CRX = CRX (Homo sapiens, UniProt O43186 1-299); settings: protein: recombinant; tags: N-terminal GST; dsDNA, one strand shown
Sequence of CRX (O43186 whole entry): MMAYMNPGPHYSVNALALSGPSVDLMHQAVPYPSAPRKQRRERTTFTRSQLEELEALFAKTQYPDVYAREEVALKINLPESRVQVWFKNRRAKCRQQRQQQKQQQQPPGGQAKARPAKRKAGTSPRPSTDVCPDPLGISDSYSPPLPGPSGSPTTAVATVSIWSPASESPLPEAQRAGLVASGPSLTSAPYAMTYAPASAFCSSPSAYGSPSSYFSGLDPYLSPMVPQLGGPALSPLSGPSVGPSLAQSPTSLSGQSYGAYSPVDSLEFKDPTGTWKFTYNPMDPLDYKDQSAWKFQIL
Outline: as §1

ETV1 = ETV1 (Homo sapiens, UniProt P50549 1-477); settings: protein: recombinant; tags: N-terminal GST; dsDNA, one strand shown
Sequence of ETV1 (P50549 whole entry): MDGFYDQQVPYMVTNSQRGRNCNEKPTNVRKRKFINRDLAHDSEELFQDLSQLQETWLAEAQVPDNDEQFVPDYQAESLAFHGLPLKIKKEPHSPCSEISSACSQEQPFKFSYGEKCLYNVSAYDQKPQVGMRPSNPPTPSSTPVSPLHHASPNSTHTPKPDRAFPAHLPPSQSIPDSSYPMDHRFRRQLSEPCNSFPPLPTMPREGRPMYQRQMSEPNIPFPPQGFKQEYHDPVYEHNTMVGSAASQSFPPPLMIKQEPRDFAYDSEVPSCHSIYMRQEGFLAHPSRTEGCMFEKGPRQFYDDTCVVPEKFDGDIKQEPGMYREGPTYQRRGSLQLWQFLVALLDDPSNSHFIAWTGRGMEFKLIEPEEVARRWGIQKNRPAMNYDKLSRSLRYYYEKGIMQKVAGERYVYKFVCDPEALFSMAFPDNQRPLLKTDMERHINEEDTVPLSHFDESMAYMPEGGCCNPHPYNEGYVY
Outline: as §1

Q: What does the source list for TAAGCG?
A: binding signal (FLI1): 1.05 fold enrichment (6-mer frequency, TF over GST control); binding signal (GABPA): 1.01 fold enrichment (6-mer frequency, TF over GST control); binding signal (ERG): 1.02 fold enrichment (6-mer frequency, TF over GST control); binding signal (ELF1): 1.02 fold enrichment (6-mer frequency, TF over GST control); binding signal (EHF): 1.02 fold enrichment (6-mer frequency, TF over GST control); binding signal (SPI1): 1.03 fold enrichment (6-mer frequency, TF over GST control); binding signal (ELK3): 1.01 fold enrichment (6-mer frequency, TF over GST control); binding signal (ETV5): 1.02 fold enrichment (6-mer frequency, TF over GST control); binding signal (HSF1): 1.34 fold enrichment (6-mer frequency, TF over GST control); binding signal (SPIC): 1.04 fold enrichment (6-mer frequency, TF over GST control); binding signal (ETV2): 1.05 fold enrichment (6-mer frequency, TF over GST control); binding signal (ELF3): 1.19 fold enrichment (6-mer frequency, TF over GST control); binding signal (CRX): 1.86 fold enrichment (6-mer frequency, TF over GST control); binding signal (ETV1): 1 fold enrichment (6-mer frequency, TF over GST control)
